HP1b chromo inh – HTS for Inhibitors of HP1-beta Chromodomain Interactions with Methylated Histone Tails; Potency, µM (doses to about 114 µM), actives largely listed as inhibitors; 390,000 compounds, 0.56% hits; Chromobox protein homolog 1 (Homo sapiens), P83916; AlphaScreen HP1-beta / biotin-H3K9me3 peptide binding; further: nearly all actives have a fitted effect of over 70% in size
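Compound inhibition of the preformed complex between 50 nM HP1-beta and 50 nM biotinylated H3K9me3 peptide was read by AlphaScreen. Buffer was PBS pH 7.4 with 0.01% Tween-20. Incubations ran 30 min at room temperature, with 10 ug/mL donor/acceptor beads.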
ALOX12 inh – Primary qHTS assay for inhibitors of human arachidonate 12S-lipoxygenase (ALOX12): Round 2; Polyunsaturated fatty acid lipoxygenase ALOX12 (Homo sapiens), P18054; purified 12hLO, xylenol orange hydroperoxide absorbance; Potency, µM (doses to about 108 µM), actives largely listed as inhibitors; 580,000 compounds, 1.1% hits; AID 1671190, 2021
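Hydroperoxide product was detected by ferrous iron/xylenol orange as the 573 to 405 nm absorbance ratio. Arachidonic acid at 40 uM (final) was turned over for 30 min at room temperature by 150 nM human 12hLO, pH 7.0 Hepes buffer, after 15 min compound preincubation.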
G9a inh – qHTS Assay for Inhibitors of Histone Lysine Methyltransferase G9a | Histone-lysine N-methyltransferase EHMT2 (Homo sapiens), Q96KQ7 | G9a H3K9 monomethylation, AlphaScreen, 2 h | Potency, µM (top dose mostly 102 µM), usual class: inhibitors | 350,000 compounds, 8.8% hits | AID 504332, 2011; further: nearly all actives have a fitted effect of over 75% in size
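AlphaScreen detection with an anti-monomethyl H3K9 antibody quantified product after a 2 h room-temperature reaction containing 500 nM biotinylated H3K9 peptide, 20 µM SAM and 20 nM enzyme, which had been preincubated 15 min with compound.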
JMJD2A Tudor – qHTS Assay for Inhibitors of JMJD2A-Tudor Domain; Lysine-specific demethylase 4A (Homo sapiens), O75164; AlphaScreen JMJD2A-Tudor / H3K4me3 peptide binding; Potency, µM (titrated, usually from 114 µM), usual class: inhibitors; 390,000 compounds, 4.4% hits; AID 504339, 2011; further: nearly all actives have a fitted effect of over 50% in size
Target sequence (O75164 whole entry, looked up, the tested form may be a part): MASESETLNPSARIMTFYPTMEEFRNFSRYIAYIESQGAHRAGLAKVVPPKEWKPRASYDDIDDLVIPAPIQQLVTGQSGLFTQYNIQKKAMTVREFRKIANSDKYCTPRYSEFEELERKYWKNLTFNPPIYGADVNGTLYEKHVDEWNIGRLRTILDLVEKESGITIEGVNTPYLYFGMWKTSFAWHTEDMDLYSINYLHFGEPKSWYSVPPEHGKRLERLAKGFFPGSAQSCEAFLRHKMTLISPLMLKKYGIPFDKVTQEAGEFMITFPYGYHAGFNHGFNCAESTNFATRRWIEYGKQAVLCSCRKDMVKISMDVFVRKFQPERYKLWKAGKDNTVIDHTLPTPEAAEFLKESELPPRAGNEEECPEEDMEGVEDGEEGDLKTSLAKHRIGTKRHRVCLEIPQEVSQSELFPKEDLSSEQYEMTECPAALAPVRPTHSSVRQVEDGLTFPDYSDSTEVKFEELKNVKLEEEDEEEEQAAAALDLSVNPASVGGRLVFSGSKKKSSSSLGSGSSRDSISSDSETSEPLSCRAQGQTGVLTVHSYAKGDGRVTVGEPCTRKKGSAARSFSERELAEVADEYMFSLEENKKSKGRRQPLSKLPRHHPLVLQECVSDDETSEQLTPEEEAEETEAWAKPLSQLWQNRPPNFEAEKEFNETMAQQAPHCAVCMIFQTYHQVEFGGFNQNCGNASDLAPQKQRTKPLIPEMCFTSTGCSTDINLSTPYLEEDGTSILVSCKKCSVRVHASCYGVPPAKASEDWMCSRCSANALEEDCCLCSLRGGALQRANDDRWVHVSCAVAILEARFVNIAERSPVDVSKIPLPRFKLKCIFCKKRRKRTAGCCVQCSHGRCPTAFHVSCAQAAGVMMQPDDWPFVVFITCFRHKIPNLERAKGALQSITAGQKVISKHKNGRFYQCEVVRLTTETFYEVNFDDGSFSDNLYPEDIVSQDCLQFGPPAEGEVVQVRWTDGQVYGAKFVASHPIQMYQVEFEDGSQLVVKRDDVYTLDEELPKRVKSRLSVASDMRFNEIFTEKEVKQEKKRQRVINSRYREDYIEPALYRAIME
BAZ2B inh – qHTS Assay for Inhibitors of BAZ2B. Bromodomain adjacent to zinc finger domain protein 2B (Homo sapiens), Q9UIF8. AlphaScreen BAZ2B-H3K14Ac peptide displacement. Potency, µM (doses to about 114 µM), most hits filed as inhibitors. 360,000 compounds, 4.4% hits. AID 504333, 2011; further: nearly all actives have a fitted effect of over 60% in size
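In this displacement format the biotinylated H3(5-23) peptide acetylated at Lys14 serves as ligand at 50 nM, with BAZ2B at 50 nM in PBS pH 7.4 containing 0.01% Tween-20. Donor and acceptor beads are 10 ug/mL final.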
Sfp PPTase inh – qHTS Assay for Inhibitors of Bacillus subtilis Sfp phosphopantetheinyl transferase (PPTase); 4'-phosphopantetheinyl transferase ffp (Bacillus subtilis), Q9F4F7; Biochemical Sfp PPTase activity, qHTS; Potency, µM, actives largely listed as inhibitors; 310,000 compounds, 3.5% hits; AID 1490, 2009;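 further: the enzyme is Sfp with the accession as filed and its product quenches rhodamine fluorescence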
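With Hepes-Na pH 7.6 buffer containing 10 mM MgCl2, Sfp (15 nM) modified BHQ-2-YbbR (12.5 uM) using rhodamine-CoA (5 uM). Two reads 30 minutes apart at 525/598 nm yielded each well's rate.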
A number is an active result; 0 = inactive; ? = inconclusive; - = no result given; ! = a repeat was not active; [ ] = remark or other dose. The list is not random: actives were taken first. Their share in the collection is about 8.7%. The call rests on the fitted dose curve; in most records, active means well fitted curve in the direction sought with a large enough effect; inconclusive means small, poorly fitted or top-dose-only effect, or another doubt; inactive means no such curve, though single readings can be large; an effect the other way counts as inactive or inconclusive.

SMILES	HP1b chromo inh	ALOX12 inh	G9a inh	JMJD2A Tudor	BAZ2B inh	Sfp PPTase inh
Cc1cccc(-c2ccc3c(c2)C(=O)N2CC[C@H](NC(=O)c4cccnc4)C[C@H]2C(=O)N3)c1C	-	0	-	-	-	-
CC1CCN(C(=O)C2CCN(C(=O)Cc3c[nH]c4ccccc34)CC2)CC1	-	0	-	-	-	-
CC(=O)Nc1cc(C(=O)N2CCC(C)CC2)c2ccc(C)nc2c1	-	0	-	-	-	-
COc1cccc(C(=O)/C(C#N)=C\c2ccccc2C(F)(F)F)c1	-	39.8µM	-	-	-	-
Nc1c(C(=O)O)sc2nc3c(cc12)CCCC3	0	?	22µM	0	0	0
CCOC(=O)c1c(CSC(=N)N)n(-c2ccc(Br)cc2)c2cc(Br)c(OC(C)=O)cc12	0	0	71µM	0	?	?
COC(=O)c1nc(NC2=NCCCCC2)n[nH]1	0	0	?	79.4µM	0	0
COc1ccc(Nc2nc3ccccc3nc2NS(=O)(=O)c2cccc(Cl)c2)c(OC)c1	-	0	-	-	-	-
COc1ccc(CN(C(=O)c2cc(=O)c3ccc(C)cc3o2)C2CCS(=O)(=O)C2)cc1OC (stereo unspecified)	-	0	-	-	-	-
C[S+](=O)([O-])N1CC2(CCN(Cc3cccnc3)C2)Cc2ccccc21 (stereo unspecified)	-	0[6.33 µM]	-	-	-	-
CC(C)n1c(C(O)c2ccc3c(c2)OCO3)nc2ccccc21 (stereo unspecified)	0	0	70.8µM	0	0	0
CCCS(=O)(=O)Nc1ccc(Nc2c3ccccc3nc3ccccc23)c(OC)c1	?	?	-	40µM	-	-
CCCOC(=O)Nc1nc2ccccc2o1	0	0	50.1µM	?	79.4µM	0
COc1ccc(N2C(=O)CSC2c2ccccc2[N+](=O)[O-])cc1 (stereo unspecified)	0	0	50.1µM	0	0	0
CCOC(=O)C1(CCOC)CCN(Cc2cccc(OCc3ccccc3)c2)CC1	0	?	0	0	0	?
CC(CCc1ccco1)NC(=O)c1ccc(S(C)(=O)=O)cc1 (stereo unspecified)	-	0	-	-	-	-
CC1Sc2ccc(C(=O)N3CCCC(C(F)(F)F)C3)cc2NC1=O (stereo unspecified)	0	0	0	0	0	-
O=C(c1cccnc1)N1CCN(CCCc2ccccc2)CC1	56µM	?	?	5µM	-	?
COCCn1c(C)cnc1CC1CCCN(Cc2ccc(F)c(F)c2)C1 (stereo unspecified)	-	0	-	-	-	-
O=C(Cc1cccs1)Nc1c(NCC2CCCCC2)c2ccccc2oc1=O	-	0	-	-	-	-
Cc1cc(C)cc(C(=O)N2CCC(n3cnnc3-c3ccccc3)CC2)c1	-	0	-	-	-	-
CNC(=O)[C@@H](c1ccccc1)N1CCC[C@H]1C(=O)N1CCC[C@@H]1COC	-	0	-	-	-	-
CN1CCN(C(=S)Nc2cc([N+](=O)[O-])ccc2Cl)CC1	0	?	3.16µM	?	0	0
COc1ccc(S(=O)(=O)NC(C)C(=O)Nc2cccc(C(C)=O)c2)cc1 (stereo unspecified)	0	?	?	0	0	0
Cn1c(=O)[nH]c(=O)c2c1nc(SCCO)n2Cc1ccccc1Cl	0	?	45µM	?	0	0
SMILES	HP1b chromo inh	ALOX12 inh	G9a inh	JMJD2A Tudor	BAZ2B inh	Sfp PPTase inh
COc1c(Cl)cc(C(N)=O)cc1Cl	-	0	-	-	-	-
Cc1nc(SCC(=O)NC(=O)NCc2ccccc2)nc(C)c1C	0	0	?	0	0	0
Cc1sc2nc(CSc3n[nH]c(N)n3)[nH]c(=O)c2c1C	0	0	0	0	-	79.4µM
ClCc1nc2ccccc2c2ccccc12	0	?	70.8µM	0	0	0
Cc1ccc(NCC(=O)N/N=C/c2ccc(C(=O)O)cc2)cc1	0	0	0	0[11.4 µM]	0	0
COC(=O)[C@@]1(Cc2ccc(F)cc2)[C@H]2c3cc(C(=O)N(C)C)n(CCc4ccc(OC)c(Br)c4)c3C[C@H]2CN1C(=O)c1ccccc1	0	0	25µM	?	?	0
O=C(CCCn1c(SCC(=O)NC2CCCCC2)nc2ccccc2c1=O)NCC1CCCO1 (stereo unspecified)	0	0	0	0	0	0
O=C(CN1C(=O)NC2(CCOCC2)C1=O)Nc1cc(F)cc(F)c1	-	0	-	-	-	-
CCCCCCCCCCC(CO)CCCCCCCC (stereo unspecified)	-	-	0	-	-	0
Cc1cccc(C(=O)N2CCCC(n3cc(-c4nc(C(C)C)no4)nn3)C2)c1 (stereo unspecified)	-	0	-	-	-	-
O=C1C2C3C=CC(C3)C2C(=O)N1Cc1ccccc1 (stereo unspecified)	0	0	0[12.7 µM]	0	0	0
Cc1cc(C)cc(NC(=O)c2cnn(-c3ccccc3)c2C2CCNCC2)c1	0	0	39.8µM	0	0	0
O=C1CCc2cc(C(=O)OC3CCOC3=O)ccc2N1 (stereo unspecified)	-	0	-	-	-	-
COc1ccc(CCCc2n[nH]c(=S)o2)cc1C	0	?	8.91µM	0	0	0
O=c1cc[nH]c2c(C(F)(F)F)cccc12	0	0	0	0	0	0
COc1cc(/C=C2/SC(=O)NC2=O)ccc1Oc1ccc([N+](=O)[O-])cc1[N+](=O)[O-]	0	0	?	0[11.4 µM]	?	50µM
CCOC(=O)c1sc(N)c(C(N)=O)c1C	0	?	39.8µM	0	-	31.6µM
Cc1ccc(S(=O)(=O)N(CC(=O)O)Cc2ccco2)cc1	0	0	32µM	89µM	56µM	0
COC(=O)c1ccc(N/C(C)=C/C(=O)c2ccc(C)o2)cc1	0	?	0[12.7 µM]	89.1µM	0	0
OC(COCc1ccco1)CN1CCN(C(c2ccccc2)c2ccccc2)CC1 (stereo unspecified)	28µM	?	0	1.3µM	35µM	0
Cc1ccc2c(c1)CCCN2C(=O)c1cc2cc(C)ccc2nc1C	-	0	-	-	-	-
N#Cc1cccc(C(=O)NCCSC(F)(F)F)c1	-	0	-	-	-	-
CCn1nccc1C(=O)N1CC(Oc2ccc(-c3nc(-c4ccccc4)no3)cc2)C1	-	0	-	-	-	-
Cc1ccc(OCC(=O)N(Cc2ccc(N(C)C)cc2)C2CCS(=O)(=O)C2)cc1 (stereo unspecified)	0	0	40µM	?	?	0
COc1ccc(-c2cccc(NS(=O)(=O)c3cc([N+](=O)[O-])ccc3Cl)c2)nn1	0	0	?	0	0	-
O=C1NC2(Cc3ccccc31)CN(Cc1ccc(C(F)(F)F)cc1)C2	-	0[6.33 µM]	-	-	-	-
Cc1ccc(NC(=O)CN2C(=O)S/C(=C\c3cccn3-c3cccc(C(=O)O)c3)C2=O)c(C)c1	50.1µM	-	?	22.4µM	39.8µM	50.1µM
O=S(=O)(Cc1ccccc1F)N1CCCC(CN2CCOCC2)CC1 (stereo unspecified)	-	0	-	-	-	-
COc1ccc(N2CCN(C(=O)c3ccc(C)c(NC(=O)C4=C(C)OCCS4)c3)CC2)cc1	0	0	39.8µM	?	44.7µM	0
CN(Cc1ccccc1)c1nc2c(c(=O)[nH]c(=O)n2C)n1C	0	0	0	0	0	0

Screening data: PubChem, National Center for Advancing Translational Sciences (NCATS)
